Laboratory results reported in PubChem BioAssay (NCI).
The panel holds about 83,000 compounds, 20% with a hit somewhere; the sample as a whole holds those more often.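 Treatment: one concentration, 48 hours, 96-well format. Scoring: percent growth, with anything below 10 considered active.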 Activity calls are given as the source filed them.

The molecules below were run on A549/ATCC NSCLC (assay: NCI-60 one-dose screen, 48 h (100 = growth as untreated, 0 = no growth, -100 = all killed)). Conditions: 10 µM unless noted.
Protocol: Growth inhibition of the A549/ATCC human Non-Small Cell Lung tumor cell line is measured as a screen for anti-cancer activity. Cells are grown in 96 well plates and exposed to the test compound for 48 hours. Compounds are tested at a single concentration, which is 10^-5 M for most compounds. The reported endpoint is percent growth (GI% or GIPRCNT), where numbers from 0 - 100% represent growth inhibition, and numbers from -100% - 0 represent cell death. For example, a value of 40 represents 60% growth inhibition. A value of 0 means no net growth occurred over the course of the experiment. A value of -40 indicates 40% of cells at the beginning of the experiment died by the end of the experiment. A value of -100 means all cells are dead at the end of the experiment.
NCI-60 Human Tumor Cell Lines Screen was performed using the standard one-dose NCI protocol, which is described in more detail at https://dtp.cancer.gov/discovery_development/nci-60/default.htm.
Compounds with GIPRCNT values below 10 were considered active. Activity score was based on GIPRCNT using the following formula: […]
Score is 0 for GIPRCNT values of 100 or above, 50 for GIPRCNT values of 0, and 100 for GIPRCNT values of -100.
For `NC1=NC(=O)NC1(c1ccccc1)c1ccccc1`, the growth was 93.3% (inactive).
In the case of `O=C(O)c1cn(C2CC2)c2cc(N3CCN(Cc4cc(Cl)ccc4O)CC3)c(F)cc2c1=O`, the growth is reported as 30.4% (inactive).
`CC(C)C1=NOC(=O)C1=Cc1cn(-c2ccccc2)nc1-c1ccccc1` was tested, and the growth was 88.8% (inactive).
In the case of `COc1ccc(/C=C/C=C\C(=O)c2ccc(-n3ccnc3)cc2)cc1`, the growth is reported as 81.9% (inactive).
For `O=C(Nc1cccc2cccnc12)c1cc(C(=O)c2ccc(Cl)cc2)n2ccc(-c3ccncc3)cc12`, the growth was 99.1% (inactive).
With `CC1=C/C(=C(\c2cc(C)c(O)c(C(=O)O)c2)c2c(Cl)cccc2Cl)C=C(C(=O)O)C1=O` the growth was 100% (inactive).
For `Cc1ccc(Oc2c(/C=N/NC(=O)Cn3c(=O)sc4ccccc43)c(C)nn2-c2ccccc2)cc1`, the growth was 32.8% (inactive).
With `CCOC(=O)n1cc(C2=C(c3ccc(OC)c(OC)c3)COC2=O)c2ccccc21` the growth was 17.8% (inactive).
`CC(C)CCSc1nc(N)nc2nc[nH]c12` was tested, and the growth was 104% (inactive).
In the case of `CCOC(=O)c1nn(C2CCCCO2)c2ccc(NS(=O)(=O)c3ccc(C)cc3)cc12` (stereo not given), the growth is reported as 95.1% (inactive).
For `COc1cc(-c2cc(-c3ccc(Nc4ncnc5cc(Cl)ccc45)cc3)nc(N3CCCCC3)n2)cc(OC)c1OC`, the growth was 84.7% (inactive).
In the case of `CCCCNC(=O)NS(=O)(=O)Cc1ccccc1`, the growth is reported as 101% (inactive).
`Cc1ccc(-c2cc(-c3ccc(C)cc3)nc(N3CCN(CCNc4ccnc5cc(Cl)ccc45)CC3)n2)cc1` was tested, and the growth was 59.1% (inactive).
With `O=S(=O)(NCc1ccccc1)c1ncnc2nc[nH]c12` the growth was 86.5% (inactive).
With `C=C(C)[C@@H]1CC[C@]2(C)[C@H](C(=O)C=C3[C@@H]4C[C@](C)(C(=O)N5CCN(C)CC5)CC[C@]4(C)CC[C@]32C)[C@@]1(C)CCC#N` the growth was -67.3% [100 µM] (active).
In the case of `CCC(C)[C@H](NC(=O)NC(=O)NC(=O)CI)C(=O)OC` (stereo not given in full), the growth is reported as 91.9% (inactive).
With `O=[N+]([O-])c1cccc(/C=C/c2ccc3ccccc3n2)c1` the growth was 79.5% (inactive).
With `CN(Cc1cccc(C(F)(F)F)c1)C(=O)[C@@H](CC(=O)N1CCC(N2CCCCC2)CC1)N1C(=O)[C@@H](N2C(=O)OC[C@@H]2c2ccccc2)[C@H]1/C=C/c1ccccc1` the growth was 80.6% (inactive).
For `O=c1[nH]c2cc(Cl)c(Cl)cc2n2cc3ncccc3c12`, the growth was 91.2% (inactive).
For `Cc1ccc(S(=O)(=O)Oc2ccc([N+](=O)[O-])cc2[N+](=O)[O-])cc1`, the growth was 104% (inactive).
For `COc1ccc(-c2cc(-c3ccc(Cl)cc3)nc(SCCCCCCC(=O)NO)n2)cc1`, the growth was 13% (inactive).
For `O=[N+]([O-])c1cc([N+](=O)[O-])c(C(F)(F)F)cc1NN=C(c1ccc(O)cc1)c1ccc(O)cc1`, the growth was -60.4% (active).
With `C=C(C)C1CCC2(C(=O)O)CCC3(C)C(CCC4C5(C)CCC(OC(=O)NCc6ccccc6)C(C)(C)C5CCC43C)C12` (stereo not given) the growth was 26.7% (inactive).
In the case of `CNc1cc(C(=O)O)nc(NC)n1`, the growth is reported as 101% (inactive).
In the case of `CCNc1cc2c(cc1Br)-c1ccccc1C2=O`, the growth is reported as 96.3% (inactive).
In the case of `CC(C)C1=NOC(=O)C1=Cc1cn(-c2ccccc2)nc1-c1ccc(Cl)cc1`, the growth is reported as 100% (inactive).
For `C#CC(OC(=O)N(C)C)(c1ccccc1)c1ccc(F)cc1` (stereo not given), the growth was 75% (inactive).
`CC1=CCc2ccccc21` was tested, and the growth was 97.1% (inactive).
For `C[C@@H](NC(=O)[C@@H](CC(=O)N1CCC(N2CCCCC2)CC1)N1C(=O)[C@@H](N2C(=O)OC[C@@H]2c2ccccc2)[C@H]1/C=C/c1cccc(Cl)c1)c1ccccc1`, the growth was 63.9% (inactive).
`COc1ccc(C2CC(c3cc(OC)c(OC)c(OC)c3)=NN2C(C)=O)cc1OCC(=O)Nc1nc2ccc(C(F)(F)F)cc2s1` (stereo not given) was tested, and the growth was 50.5% (inactive).
With `CC1(C)OC2[C@@H](CNC(=O)NC(=O)NC(=O)CI)O[C@@H](n3cnc4c(NC(=O)Nc5ccccc5)ncnc43)[C@H]2O1` (stereo not given in full) the growth was 94.9% (inactive).
In the case of `CCCCN(CCCC)CC(O)c1ccc(OCc2ccccc2)c2ccccc12` (stereo not given), the growth is reported as 86.1% (inactive).
In the case of `COc1ccc(/C=C(/C(=O)c2ccc(Cl)cc2)C(=O)C(F)(F)F)cc1`, the growth is reported as 92% (inactive).
With `CC1(C(=O)O)CCC(N)(C(=O)O)C1(C)C` (stereo not given) the growth was 110% (inactive).
With `O=C(N/N=C1\c2ccccc2-c2cccc(C(=O)O)c21)c1ccc(O)cc1` the growth was 95.8% (inactive).
With `Cn1c(=O)c(C#N)c(-c2ccco2)n2c(S(=O)(=O)Cc3ccccc3)nnc12` the growth was 92.8% (inactive).
`CC(=O)CC(=O)SC1=NCCS1` was tested, and the growth was 87.6% (inactive).
For `CCOC(=O)c1sc2nc(-c3cc(OC)c(OC)c(OC)c3)nc(N3CCOCC3)c2c1C`, the growth was 28.9% (inactive).
For `COc1ccc(C2NC(=O)C(C#N)c3c2sc2c(F)cccc32)cc1` (stereo not given), the growth was 42.6% (inactive).
In the case of `Nc1cc(NN=C(c2ccc(O)cc2)c2ccc(O)cc2)c([N+](=O)[O-])cc1[N+](=O)[O-]`, the growth is reported as -49.6% (active).
